The results in this text go back to PubChem BioAssay (EPA / NIEHS).

The AC50 is the concentration at which the activity in the assay is half-maximal.

Test [1] concerns the target human Peroxisome Proliferator-activated Receptor alpha (PPARa), PPARA (gene 5465) (UniProt Q07869). The experiment in a line: ATG_PPARa_TRANS: Attagene TRANS-FACTORIAL HepG2 Assay for human Peroxisome Proliferator-activated Receptor alpha (PPARa) (AID 2283001; active means hit-call score of the fitted dose curve at least 0.9, where 1 is the maximum). An outline of the steps: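 Read-out is fluorescence of reporter cDNA fragments resolved by capillary electrophoresis after RT-PCR. Human HepG2 liver cells carried transfected PPARa-Gal4 chimera and GAL4-UAS reporter units, treated 24 h; activity scored as increase over DMSO.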

Read-out in test [2]: Intercellular Adhesion Molecule 1 (ICAM1), ICAM1 (gene 3383)
The experiment in a line: BSK_3C_ICAM1: BioMAP Diversity Plus: 3C Assay for Intercellular Adhesion Molecule 1 (ICAM1) Biomarker Activity (AID 2283003). To be noted: primary human endothelial cells (HUVEC); actives raise or lower the signal. An outline of the steps:
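ICAM-1 levels measured by ELISA after HUVEC cultures in the 3C system had been dosed for 24 h. Gain or loss of signal relative to DMSO was fitted in both directions.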

Test [3] is described as follows: BSK_3C_Proliferation: Cell Proliferation Assessment in the BioMAP Diversity Plus: 3C Assay (AID 2283006).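 On AC50: potency may reflect either rise or fall in cell number versus DMSO.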 To be noted: primary human endothelial cells (HUVEC). An outline of the steps: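 Read-out is total protein by SRB absorbance at 560 nm, taken as a proxy for relative cell number. Primary human umbilical vein endothelium cultured below confluence was dosed for 48 h, TCA-fixed and SRB-stained; curves were fitted bidirectionally versus DMSO.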

Test [4] deals with Peroxisome proliferator-activated receptor gamma (Homo sapiens) (UniProt P37231). The experiment in a line: ATG_PPARg_TRANS: Attagene TRANS-FACTORIAL HepG2 Assay for human Peroxisome Proliferator-activated Receptor-gamma (PPARg) (AID 2283007; active means hit-call score of the fitted dose curve at least 0.9, where 1 is the maximum). An outline of the steps: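 Multiplexed reporter transcription units in HepG2, 24 h dosing, reporter transcripts quantified by fluorescent RT-PCR and capillary electrophoresis. Increase over DMSO scored.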
Peroxisome proliferator-activated receptor gamma (Homo sapiens), sequence (P37231 whole entry, looked up): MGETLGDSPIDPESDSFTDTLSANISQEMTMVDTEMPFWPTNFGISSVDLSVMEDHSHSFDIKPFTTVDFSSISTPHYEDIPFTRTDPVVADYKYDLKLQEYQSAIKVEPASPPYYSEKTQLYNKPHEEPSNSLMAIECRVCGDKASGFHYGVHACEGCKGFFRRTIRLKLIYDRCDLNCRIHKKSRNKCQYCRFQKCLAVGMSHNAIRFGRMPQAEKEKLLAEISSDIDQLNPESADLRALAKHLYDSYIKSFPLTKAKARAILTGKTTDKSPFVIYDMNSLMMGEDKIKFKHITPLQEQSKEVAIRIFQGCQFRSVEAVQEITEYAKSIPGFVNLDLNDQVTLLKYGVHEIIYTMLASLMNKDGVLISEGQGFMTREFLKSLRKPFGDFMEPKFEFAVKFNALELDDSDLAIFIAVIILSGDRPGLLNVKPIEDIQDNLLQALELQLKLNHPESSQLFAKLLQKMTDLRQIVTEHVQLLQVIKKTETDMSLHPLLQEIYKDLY

Test [5] has as its target Nuclear receptor subfamily 1 group I member 2 (Homo sapiens) (UniProt O75469). The experiment in a line: ATG_PXR_TRANS: Attagene TRANS-FACTORIAL HepG2 Assay for human Pregnane X Receptor (PXR) (AID 2283008; active means hit-call score of the fitted dose curve at least 0.9, where 1 is the maximum). An outline of the steps: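 Measures mRNA induction of a GAL4-UAS-driven reporter in human HepG2 cells transiently expressing PXR fused to Gal4, following 24 h treatment. DMSO served as negative control and baseline.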

For test [6], the target named is human Thyroid Receptor alpha (THRa1), THRA (gene 7067) (UniProt P10827). The test is described as follows: ATG_THRa1_TRANS: Attagene TRANS-FACTORIAL HepG2 Assay for human Thyroid Receptor alpha (THRa1) (AID 2283014; active means hit-call score of the fitted dose curve at least 0.9, where 1 is the maximum). An outline of the steps:
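First, HepG2 cells receive multiple GAL4-UAS reporter units and the chimeric receptor. They are then dosed for 24 h, after which RNA is reverse-transcribed, amplified, labelled, HpaI-cut and sized by capillary electrophoresis; gain relative to DMSO is scored.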

Read-out in test [7]: E-selectin (Homo sapiens) (UniProt P16581)
The test is described as follows: BSK_3C_Eselectin: BioMAP Diversity Plus: 3C Assay for Eselectin Biomarker Activity (AID 2283015).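 On outcome: cell surface E-selectin protein quantified by ELISA 24 h after dosing.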 The settings on record: primary human endothelial cells (HUVEC); actives raise or lower the signal. An outline of the steps:
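Human vascular endothelium from umbilical vein is exposed to test chemicals for 24 h. E-selectin levels are read by ELISA and compared with DMSO controls.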

Read-out in test [8]: Interleukin-1 alpha (IL1a), IL1A (gene 3552)
The experiment in a line: BSK_BE3C_IL1a: BioMAP Diversity Plus: BE3C Assay for Interleukin-1 alpha (IL1a) Biomarker Activity (AID 2283016). The settings on record: primary human bronchial epithelial cells; actives raise or lower the signal. In a few lines:
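BE3C primary human bronchial epithelium; cpd 24 h; IL-1a by ELISA; bidirectional fit vs DMSO; parallel SRB (0.1% SRB, 10% TCA fix, 560 nm) for cytotoxicity.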

Read-out in test [9]: Monocyte Chemoattractant Protein-1 (MCP1), CCL2 (gene 6347)
The test is described as follows: BSK_3C_MCP1: BioMAP Diversity Plus: 3C Assay for Monocyte Chemoattractant Protein-1 (MCP1) Biomarker Activity (AID 2283017). To be noted: primary human endothelial cells (HUVEC); actives raise or lower the signal. An outline of the steps: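 Endothelial cells from human umbilical vein are dosed with chemical, cultured 24 h, then assayed for MCP-1 by ELISA; both increases and decreases are modelled against DMSO controls.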

Read-out in test [10]: Monocyte Chemoattractant Protein-1 (MCP1), CCL2 (gene 6347)
The test is described as follows: BSK_4H_MCP1: BioMAP Diversity Plus: 4H Assay for Monocyte Chemoattractant Protein-1 (MCP1) Biomarker Activity (AID 2283018). To be noted: primary human endothelial cells (HUVEC); actives raise or lower the signal. An outline of the steps: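 ELISA read-out of MCP-1 from human vascular endothelial primary cells taken at 24 hours after compound exposure. Activity was fitted in both directions relative to DMSO, which served as negative control.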

Read-out in test [11]: Interleukin-8 (IL8), CXCL8 (gene 3576)
The test is described as follows: BSK_3C_IL8: BioMAP Diversity Plus: 3C Assay for Interleukin-8 (IL8) Biomarker Activity (AID 2283020). To be noted: primary human endothelial cells (HUVEC); actives raise or lower the signal. An outline of the steps: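 ELISA read-out of IL-8 from human umbilical vein endothelium, measured 24 h after chemical dosing. Activity is expressed relative to DMSO negative control, with both increases and decreases fitted.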

The target in test [12] is human Peroxisome Proliferator-activated Receptor delta (PPARd), PPARD (gene 5467) (UniProt Q03181). The test is described as follows: ATG_PPARd_TRANS: Attagene TRANS-FACTORIAL HepG2 Assay for human Peroxisome Proliferator-activated Receptor delta (PPARd) (AID 2283002; active means hit-call score of the fitted dose curve at least 0.9, where 1 is the maximum). In a few lines: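 Read-out is induced reporter mRNA, quantified by RT-PCR with fluorescent labelling and capillary electrophoresis after 24 h dosing. Cells are HepG2 transiently carrying multiple GAL4-UAS reporter units driven by exogenous NR-GAL4 chimeras; DMSO serves as baseline.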
human Peroxisome Proliferator-activated Receptor delta (PPARd), PPARD (gene 5467), sequence (Q03181 whole entry, looked up, the tested form may be a part): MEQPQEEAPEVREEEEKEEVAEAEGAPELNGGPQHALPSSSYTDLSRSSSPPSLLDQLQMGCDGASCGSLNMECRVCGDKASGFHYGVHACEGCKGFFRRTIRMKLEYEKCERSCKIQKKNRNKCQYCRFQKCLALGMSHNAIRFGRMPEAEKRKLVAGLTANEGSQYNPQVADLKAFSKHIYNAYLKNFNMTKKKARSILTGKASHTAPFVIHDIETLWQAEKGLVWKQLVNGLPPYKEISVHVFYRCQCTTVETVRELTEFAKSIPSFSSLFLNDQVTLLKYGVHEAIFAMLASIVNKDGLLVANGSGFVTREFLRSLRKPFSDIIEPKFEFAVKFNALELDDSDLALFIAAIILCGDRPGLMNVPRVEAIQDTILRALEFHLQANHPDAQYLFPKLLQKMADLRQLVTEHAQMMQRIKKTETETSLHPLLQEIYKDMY

Test [13] addresses human RAR-related Orphan Receptor gamma (RORg), RORC (gene 6097) (UniProt P51449). The experiment in a line: ATG_RORg_TRANS: Attagene TRANS-FACTORIAL HepG2 Assay for human RAR-related Orphan Receptor gamma (RORg) (AID 2283011; active means hit-call score of the fitted dose curve at least 0.9, where 1 is the maximum). An outline of the steps: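 Activity is scored as increase in GAL4-UAS reporter mRNA over DMSO, detected by fluorescent RT-PCR and capillary electrophoresis in HepG2 cells transiently expressing a RORg-Gal4 chimera, 24 h after dosing.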

For test [14], the target named is human Retinoid X Receptor beta (RXRb), RXRB (gene 6257) (UniProt P28702). The test is described as follows: ATG_RXRb_TRANS: Attagene TRANS-FACTORIAL HepG2 Assay for human Retinoid X Receptor beta (RXRb) (AID 2283013; active means hit-call score of the fitted dose curve at least 0.9, where 1 is the maximum). An outline of the steps:
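Transfect HepG2 with GAL4-UAS multi-reporter constructs (chimeric NR-Gal4, TRANS format); dose compound 24 h; isolate RNA, RT-PCR, FAM primer extension, HpaI digest; quantify by capillary electrophoresis; positive direction vs DMSO.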

Read-out in test [15]: Human Leukocyte Antigen - DR isotype (HLADR), HLA-DRA (gene 3122)
The test is described as follows: BSK_3C_HLADR: BioMAP Diversity Plus: 3C Assay for Human Leukocyte Antigen - DR isotype (HLADR) Biomarker Activity (AID 2283019).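 Further: ELISA of cell-surface HLA-DR on HUVEC 24 h after dosing.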 To be noted: primary human endothelial cells (HUVEC); actives raise or lower the signal. In a few lines:
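Endothelial cells from human umbilical vein are treated with test chemical; after 24 h, HLA-DR levels are measured by ELISA. Data are fitted in both directions using DMSO as the baseline.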

The target in test [16] is human Retinoic Acid Receptor gamma (RARg), RARG (gene 5916) (UniProt P13631). The experiment in a line: ATG_RARg_TRANS: Attagene TRANS-FACTORIAL HepG2 Assay for human Retinoic Acid Receptor gamma (RARg) (AID 2283009; active means hit-call score of the fitted dose curve at least 0.9, where 1 is the maximum). An outline of the steps:
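Transient transfection of HepG2 with multi-reporter constructs, then 24 h chemical treatment. Total RNA isolated, reverse-transcribed, PCR-amplified, fluorescently labelled and resolved by capillary electrophoresis; activity scored as mRNA induction versus DMSO.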

Test [17] concerns the target Retinoic acid receptor RXR-alpha (Homo sapiens) (UniProt P19793). The experiment in a line: ATG_RXRa_TRANS: Attagene TRANS-FACTORIAL HepG2 Assay for human Retinoid X Receptor alpha (RXRa) (AID 2283012; active means hit-call score of the fitted dose curve at least 0.9, where 1 is the maximum). An outline of the steps:
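Transient transfection of human HepG2 with multiple GAL4-UAS reporter constructs; 24 h compound exposure; total RNA isolated, reverse-transcribed, PCR-amplified, 6-FAM labelled, HpaI-cut, resolved by capillary electrophoresis. Positive-direction fit versus DMSO.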

Test [18] addresses human Retinoic Acid Receptor beta (RARb), RARB (gene 5915) (UniProt P10826). The test is described as follows: ATG_RARb_TRANS: Attagene TRANS-FACTORIAL HepG2 Assay for human Retinoic Acid Receptor beta (AID 2283004; active means hit-call score of the fitted dose curve at least 0.9, where 1 is the maximum). An outline of the steps: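 HepG2, transient MRTU transfection, NR–Gal4 chimera, 24 h treatment; RT-PCR plus CE fluorescence detection of reporter mRNA; gain of signal vs DMSO.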

Test [19] deals with Retinoic acid receptor alpha (Homo sapiens) (UniProt P10276). The test is described as follows: ATG_RARa_TRANS: Attagene TRANS-FACTORIAL HepG2 Assay for human Retinoic Acid Receptor alpha (RARa) (AID 2283005; active means hit-call score of the fitted dose curve at least 0.9, where 1 is the maximum). An outline of the steps: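 Reporter transcripts, measured by RT-PCR with fluorescent labeling and capillary electrophoresis after 24 h dosing, reflect activity of an exogenous human RARa–GAL4 fusion in transiently transfected HepG2. Fitted for increase relative to DMSO.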

The structures appear in SMILES notation. Records with an inconclusive call do not appear. Activity calls are given as the source filed them. How the source made its calls, unless noted: active means hit-call score of the fitted dose curve at least 0.9, where 1 is the maximum; inactive means score below 0.9.

Retinoic acid receptor RXR-alpha (Homo sapiens), sequence (P19793 whole entry, looked up, the tested form may be a part): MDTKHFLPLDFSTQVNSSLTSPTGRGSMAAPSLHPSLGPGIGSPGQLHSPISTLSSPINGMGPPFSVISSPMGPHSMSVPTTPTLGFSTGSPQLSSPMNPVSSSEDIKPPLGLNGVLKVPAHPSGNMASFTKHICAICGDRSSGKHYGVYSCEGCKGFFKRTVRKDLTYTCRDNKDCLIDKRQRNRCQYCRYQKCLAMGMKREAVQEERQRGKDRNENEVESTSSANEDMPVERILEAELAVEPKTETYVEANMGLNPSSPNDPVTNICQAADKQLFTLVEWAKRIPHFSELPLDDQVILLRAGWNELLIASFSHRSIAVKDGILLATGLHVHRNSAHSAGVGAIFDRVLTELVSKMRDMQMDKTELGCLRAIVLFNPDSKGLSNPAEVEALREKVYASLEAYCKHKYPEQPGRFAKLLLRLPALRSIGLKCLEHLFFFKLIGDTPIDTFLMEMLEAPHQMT
human Retinoic Acid Receptor beta (RARb), RARB (gene 5915), sequence (P10826 whole entry, looked up, the tested form may be a part): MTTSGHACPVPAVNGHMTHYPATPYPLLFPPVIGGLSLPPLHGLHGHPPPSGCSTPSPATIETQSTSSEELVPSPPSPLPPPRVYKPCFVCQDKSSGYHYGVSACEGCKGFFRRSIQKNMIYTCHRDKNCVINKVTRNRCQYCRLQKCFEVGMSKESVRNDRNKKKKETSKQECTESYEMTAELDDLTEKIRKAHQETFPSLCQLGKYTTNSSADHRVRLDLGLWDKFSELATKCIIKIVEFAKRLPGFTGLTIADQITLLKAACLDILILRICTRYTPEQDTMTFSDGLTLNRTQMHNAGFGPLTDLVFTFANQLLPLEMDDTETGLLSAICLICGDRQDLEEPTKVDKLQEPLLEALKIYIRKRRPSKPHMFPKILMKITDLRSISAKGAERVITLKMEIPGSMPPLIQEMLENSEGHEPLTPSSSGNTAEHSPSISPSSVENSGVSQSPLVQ
E-selectin (Homo sapiens), sequence (P16581 whole entry, looked up): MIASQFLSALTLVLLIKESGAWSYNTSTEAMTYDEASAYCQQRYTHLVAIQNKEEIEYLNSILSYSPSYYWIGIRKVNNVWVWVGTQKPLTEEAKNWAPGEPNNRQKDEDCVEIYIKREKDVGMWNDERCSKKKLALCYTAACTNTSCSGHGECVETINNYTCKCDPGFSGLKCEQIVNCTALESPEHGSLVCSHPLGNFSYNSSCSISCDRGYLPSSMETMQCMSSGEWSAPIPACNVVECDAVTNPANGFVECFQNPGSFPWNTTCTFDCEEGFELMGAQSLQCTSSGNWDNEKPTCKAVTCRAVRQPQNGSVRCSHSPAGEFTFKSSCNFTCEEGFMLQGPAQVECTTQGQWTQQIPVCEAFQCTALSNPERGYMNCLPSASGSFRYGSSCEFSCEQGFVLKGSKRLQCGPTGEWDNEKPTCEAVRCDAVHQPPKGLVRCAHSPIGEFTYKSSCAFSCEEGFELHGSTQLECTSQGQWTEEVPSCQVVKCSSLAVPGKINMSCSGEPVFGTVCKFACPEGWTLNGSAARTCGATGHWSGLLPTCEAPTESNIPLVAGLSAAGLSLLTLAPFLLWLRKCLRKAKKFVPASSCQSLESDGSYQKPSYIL
Nuclear receptor subfamily 1 group I member 2 (Homo sapiens), sequence (O75469 whole entry, looked up, the tested form may be a part): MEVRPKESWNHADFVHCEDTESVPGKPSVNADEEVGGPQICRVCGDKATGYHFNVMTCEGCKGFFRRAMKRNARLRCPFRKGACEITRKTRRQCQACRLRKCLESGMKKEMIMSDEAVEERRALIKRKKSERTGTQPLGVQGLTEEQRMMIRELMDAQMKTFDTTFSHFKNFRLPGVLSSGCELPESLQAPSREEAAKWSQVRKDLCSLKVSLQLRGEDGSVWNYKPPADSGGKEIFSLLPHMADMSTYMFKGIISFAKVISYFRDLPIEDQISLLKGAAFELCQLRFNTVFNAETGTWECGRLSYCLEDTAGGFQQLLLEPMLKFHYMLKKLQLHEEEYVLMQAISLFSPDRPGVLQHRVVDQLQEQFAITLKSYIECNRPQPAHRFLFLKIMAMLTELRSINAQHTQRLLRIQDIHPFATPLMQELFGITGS
human RAR-related Orphan Receptor gamma (RORg), RORC (gene 6097), sequence (P51449 whole entry, looked up, the tested form may be a part): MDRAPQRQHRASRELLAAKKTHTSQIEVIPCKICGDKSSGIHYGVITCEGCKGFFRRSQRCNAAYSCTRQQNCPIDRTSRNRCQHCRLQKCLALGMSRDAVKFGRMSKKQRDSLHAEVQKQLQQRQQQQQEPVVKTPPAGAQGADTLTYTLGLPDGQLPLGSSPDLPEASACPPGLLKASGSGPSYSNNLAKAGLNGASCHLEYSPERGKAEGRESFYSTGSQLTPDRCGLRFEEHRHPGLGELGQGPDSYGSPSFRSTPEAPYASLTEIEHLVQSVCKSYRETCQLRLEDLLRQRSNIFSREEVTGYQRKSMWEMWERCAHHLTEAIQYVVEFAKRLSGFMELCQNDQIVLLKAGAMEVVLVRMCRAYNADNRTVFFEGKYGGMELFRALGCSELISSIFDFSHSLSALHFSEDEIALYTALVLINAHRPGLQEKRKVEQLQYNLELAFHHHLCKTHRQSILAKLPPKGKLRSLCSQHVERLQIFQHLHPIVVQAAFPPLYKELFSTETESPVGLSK
human Retinoid X Receptor beta (RXRb), RXRB (gene 6257), sequence (P28702 whole entry, looked up, the tested form may be a part): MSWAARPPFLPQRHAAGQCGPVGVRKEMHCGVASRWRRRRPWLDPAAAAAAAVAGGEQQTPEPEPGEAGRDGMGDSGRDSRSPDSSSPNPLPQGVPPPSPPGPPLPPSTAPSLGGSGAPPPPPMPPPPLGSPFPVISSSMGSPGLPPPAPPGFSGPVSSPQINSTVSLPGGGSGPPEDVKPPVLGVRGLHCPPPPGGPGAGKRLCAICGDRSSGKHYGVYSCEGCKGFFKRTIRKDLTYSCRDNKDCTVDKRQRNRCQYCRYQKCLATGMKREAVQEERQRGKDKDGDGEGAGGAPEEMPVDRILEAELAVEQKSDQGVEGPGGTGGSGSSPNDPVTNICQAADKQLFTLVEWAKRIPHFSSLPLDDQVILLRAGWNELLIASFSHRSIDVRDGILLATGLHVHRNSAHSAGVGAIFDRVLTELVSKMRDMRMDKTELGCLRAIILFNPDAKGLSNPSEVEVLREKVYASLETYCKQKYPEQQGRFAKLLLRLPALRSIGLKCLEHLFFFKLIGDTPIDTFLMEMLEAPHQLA
human Thyroid Receptor alpha (THRa1), THRA (gene 7067), sequence (P10827 whole entry, looked up, the tested form may be a part): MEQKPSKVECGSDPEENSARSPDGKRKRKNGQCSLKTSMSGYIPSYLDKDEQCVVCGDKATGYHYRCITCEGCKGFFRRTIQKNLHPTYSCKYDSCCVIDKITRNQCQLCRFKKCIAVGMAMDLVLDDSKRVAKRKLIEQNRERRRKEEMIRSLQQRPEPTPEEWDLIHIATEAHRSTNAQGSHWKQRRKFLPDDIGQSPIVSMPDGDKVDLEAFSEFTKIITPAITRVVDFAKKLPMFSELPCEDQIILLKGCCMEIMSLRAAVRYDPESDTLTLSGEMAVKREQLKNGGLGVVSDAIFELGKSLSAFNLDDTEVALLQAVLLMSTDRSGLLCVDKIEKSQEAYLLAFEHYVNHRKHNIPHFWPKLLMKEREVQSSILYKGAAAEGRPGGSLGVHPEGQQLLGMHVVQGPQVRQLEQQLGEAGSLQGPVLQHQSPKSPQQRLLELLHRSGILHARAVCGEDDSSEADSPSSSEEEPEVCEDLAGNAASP
human Retinoic Acid Receptor gamma (RARg), RARG (gene 5916), sequence (P13631 whole entry, looked up): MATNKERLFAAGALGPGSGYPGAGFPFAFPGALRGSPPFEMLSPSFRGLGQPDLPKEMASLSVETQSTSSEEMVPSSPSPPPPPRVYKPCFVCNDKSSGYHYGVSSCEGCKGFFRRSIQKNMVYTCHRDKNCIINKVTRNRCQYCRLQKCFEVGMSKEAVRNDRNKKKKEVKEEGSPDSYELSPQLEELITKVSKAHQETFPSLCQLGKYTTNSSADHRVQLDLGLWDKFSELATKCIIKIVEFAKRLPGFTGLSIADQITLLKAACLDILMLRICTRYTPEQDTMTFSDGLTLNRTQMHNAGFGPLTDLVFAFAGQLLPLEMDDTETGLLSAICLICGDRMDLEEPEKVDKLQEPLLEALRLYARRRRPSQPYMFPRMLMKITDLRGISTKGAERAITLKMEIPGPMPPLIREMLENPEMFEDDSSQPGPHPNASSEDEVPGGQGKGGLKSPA

In the case of `COc1cc(-c2nc(NC(=O)c3cc4cc(C)cc(C)c4n3CC(=O)O)sc2CCC2CCCCC2)c(OC)cc1Cl`, the outcome in [1], in test [4], in test [5] and in [6] was inactive. The AC50 in test [2] was 5.54 µM (active); in [3] it was 3.78 µM (active); in test [7], 5.53 µM (active); in test [8], 3.38 µM (active); in test [9], 2.91 µM (active); in test [10] it was 5.38 µM (active). The AC50 in test [11] is 5.83 µM (active).
On to `Cc1cc(=O)[nH]c(=S)[nH]1`, for which the compound was classed as inactive in test [12], in [2], in test [3], in [13], in test [14] and in test [7]. The result in test [8], in [9], in [10], in test [15] and in [11] was inactive.
Turning to `O=c1c(O)c(-c2ccc(O)c(O)c2)oc2cc(O)cc(O)c12`, the call in [1], in [2], in test [4], in test [16], in test [13] and in test [17] was inactive. For the same compound, the compound was classed as inactive in [14] and in test [6]. Besides, the AC50 was 26.8 µM (active) in test [3]; 34.7 µM (active) in [7]; 15.8 µM (active) in test [8]; 15 µM (active) in test [9]; 20 µM (active) in test [10].
Regarding `CCOC(=O)CCC(=O)OCC`, the result in test [2], in [18], in [3], in [16], in [17] and in test [7] was inactive. Further, the outcome in test [8] and in test [9] was inactive.
Regarding `CC1(C)NC(=O)NC1=O`, the compound was called inactive in test [12], in test [2], in [19], in [3], in test [5] and in test [17]. The result in test [14], in [6], in [7], in test [8] and in test [9] was inactive.
`CC(C)c1ccc(C(=O)N=C(N)N)cc1S(C)(=O)=O`: the result in test [12], in test [2], in test [18], in [3], in test [4] and in [5] was inactive. In addition, the call in test [13], in test [6], in [7], in test [8], in test [9] and in test [15] was inactive.
On to `CC(=O)OCCOCCOCCOC(C)=O`, for which the result in test [2], in [18], in [19], in [3], in test [4] and in test [16] was inactive. Further, the outcome in [14], in test [6], in test [7], in [8], in test [9] and in test [10] was inactive. For the same compound, the outcome in test [15] and in test [11] was inactive.
As to `CC1(C)CC(N=C=O)CC(C)(CN=C=O)C1` (centres undefined), the outcome in [2], in test [3], in test [13], in test [7], in test [8] and in test [9] was inactive. The result in [10], in test [15] and in [11] was inactive.
